According to PubChem BioAssay (NCI):
Where “and” joins values, the source holds several entries; their conditions need not be identical. Identical values can stand only once. This is part of a sample that, as a whole, favours compounds with a hit. Of some 83,000 tested, about 20% had one in any assay.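 48-hour exposure, single concentration, 96-well plates; percent growth endpoint where 0 means no net growth. Active: below 10.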 Values without a mark were called inactive. Calls of active or inactive are those of the source.

Each compound was assayed on HL-60(TB) leukemia (assay: NCI-60 one-dose screen, 48 h (100 = growth as untreated, 0 = no growth, -100 = all killed)). Conditions: 10 µM unless noted.
O=C(Nc1ccc(Cl)c([N+](=O)[O-])c1)Nc1ccc(Cl)c([N+](=O)[O-])c1 was tested, and the growth was 2.93% (active).
O=C(N/N=C/c1ccc(B(O)O)s1)c1[nH]c2ccc(Br)cc2c1-c1ccccc1 was tested, and the growth was -18.2% (active).
CSc1ccccc1NC(=O)c1ccc2nnn(/C(C#N)=C/c3ccccn3)c2c1 was tested, and the growth was -31.5% (active).
C=C[C@@]12CN3CC[C@]1(O)[C@@](C(=O)OC)(CO2)c1[nH]c2ccccc2c1C3 was tested, and the growth was 20.5%.
For COc1ccc(NC(=O)[C@@H](N)Cc2ccccc2)cc1C(=O)Nc1cccc(C2CC(=O)c3c(cc(OC)c(OC)c3OC)O2)c1 (some centres undefined), the growth was 1.01% (active).
COc1cc(C2CC(c3ccc(F)cc3)=Nc3c(N)nc(N)nc3N2)ccc1Oc1nc(Nc2ccc(F)cc2)nc(N(C)C)n1 (centres undefined) gave a growth of 14.4%.
COc1cc(C2CC(c3cc(OC)c(OC)c(OC)c3)=NN2C(C)=O)ccc1OCc1ccccc1 (centres undefined) gave a growth of 21.5%.
With CC(=O)Nc1ccc(S(=O)(=O)Nc2ccc(-c3ccc4c(c3)NC(=O)/C4=C\c3ccc[nH]3)cc2)cc1 the growth was 84.2%.
C=C1CC[C@@H]2[C@]3(C)COC(c4ccco4)O[C@@H]3CC[C@@]2(C)[C@@H]1C/C=C1/C(=O)OCC1OC(C)=O (some centres undefined) was tested, and the growth was -5.13% (active).
CCN1C(=O)/C(=N\N=C(/C)c2ccc3c(c2)Nc2ccccc2S3)c2cc(Cl)ccc21 showed a growth of 75.2%.
For CCCCN1C(=O)/C(=C\C(=O)c2cc3ccccc3oc2=O)c2ccccc21, the growth was 74.8%.
Work on O=c1[nH]c2ccccc2cc1CSc1ccc(Nc2nccc(-c3ccc4ccccc4c3)n2)cc1 yielded a growth of 92.5%.
COc1c(F)ccc(C(=O)Nc2ccc3nc(NC(=O)C4CCCN(S(=O)(=O)c5cccc(C(F)(F)F)c5)C4)sc3c2)c1F (centres undefined) gave a growth of 72.1%.
For Nc1cc(-c2cccc(C(=O)NCc3ccc4c(c3)OCO4)c2)ccn1, the growth was 98.1%.
For O=C(Nc1ccc(S(=O)(=O)N2CCCCC2)cc1)C(Cl)Cl, the growth was 120%.
COc1cccc(/C=C/c2nc3ccccc3c(=O)n2CC(=O)Nc2ccccc2)c1 was tested, and the growth was 97.7%.
For COc1ccc(C2c3sc4ccc(C)cc4c3Oc3nc(N)nc(N)c32)cc1 (centres undefined), the growth was 84.8%.
For CN1C(=O)/C(=C\C(=O)c2cc3ccccc3oc2=O)c2ccccc21, the growth was 79.3%.
For COc1cc(C2CC(c3cc(OC)c(OC)c(OC)c3)=Nc3c(N)nc(N)nc3N2)ccc1Oc1nc(NCCO)nc(N2CCOCC2)n1 (centres undefined), the growth was 91.9%.
Cc1ccc(C2=NN(c3nc(-c4cc5ccccc5oc4=O)cs3)C(c3ccc(C)cc3)C2)cc1 (centres undefined) gave a growth of 91%.
Cc1ccc(C(=O)Nc2cc(-n3cnc(F)c3)cc(C(F)(F)F)c2)cc1C#Cc1cnc2cccnn12 gave a growth of 23.5%.
With O=C(CSc1nnc(-c2ccc3nc(-c4ccccc4)[nH]c3c2)o1)Nc1ccc(Br)cc1 the growth was 51.3%.
For CN1CCc2c(sc3ncnc(N/N=C/c4cn(-c5ccccc5)nc4-c4ccc(Cl)cc4)c23)C1, the growth was -12.4% (active).
O=C(CSc1nc2c(c(=O)[nH]1)CCCC2)Nc1ccccc1C(=O)O was tested, and the growth was 95.1%.
Work on CCOC(=O)C1=C(N)N(c2ccc(C)cc2)C2=C(C(=O)CC(C)(C)C2)C1c1ccccc1OC (centres undefined) yielded a growth of 98.9%.
In the case of C[C@@H](Nc1c(C#N)cnc2ccc(-c3cnc4[nH]ncc4c3)cc12)c1ccccc1, the growth is reported as 35.2%.
For CC(C)(C)c1ccc(OCc2nc3ccccc3n2-c2cccc(N)c2)cc1, the growth was 67.8% and 98.6%.
For O=C(CSc1nnc(-c2ccc(-c3nc4ccc(Cl)cc4[nH]3)cc2)o1)Nc1ccc(Br)cc1, the growth was 29.7%.
C#CCOc1cc(N(CC)CC)ccc1C(C(=O)NC(C)(C)C)N(C(=O)C1CCc2cc(F)ccc2O1)c1ccc(F)c(Cl)c1 (centres undefined) was tested, and the growth was 27.2%.
With C/C(=N\N=C\c1ccc(N(C)C)cc1)c1ccc2c(c1)Nc1ccccc1S2 the growth was 59.2%.
O=C1CCC(N2Cc3c(NCc4ccc(-c5ccccc5)cc4)cccc3C2=O)C(=O)N1 (centres undefined) gave a growth of 10.7%.
For CSc1nc(-c2cccc(C)c2)c2cc(-c3ccccc3)n(C)c2n1, the growth was -15.8% (active).
Work on COc1ccc(-c2cc(-c3ccccc3)c(C#N)c(=O)[nH]2)cc1S(N)(=O)=O yielded a growth of 142%.
In the case of O=C(/C=C/c1cccc(OCc2ccccc2)c1)c1nc2ccccc2[nH]1, the growth is reported as 5.75% (active).
